For 15 compounds, outcome, activation and potentiation results are on record in PubChem BioAssay.

The test system of assay [1] is TRPC4 beta (transient receptor potential cation channel C4), mouse. The assay is described as follows: activators of mouse TRPC4 channel, confirmation, cell-based, Fluo4 calcium, HEK293 TRPC4beta/mu-opioid, duplicates, 10 µM (AID 2426;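 active means fluorescence ratio normalized to control raised more than 50% in primary screen plus both repeat runs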;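 on activation: percent rise of integrated ratio over buffer wells lacking compound which define 0%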). To be noted: Fluo4 calcium fluorescence, at 10 µM; active compounds read high.
The test system of assay [2] is transient receptor potential cation channel C4 beta (TRPC4), mouse. The assay is described as follows: activators of mouse TRPC4 channel, confirmation, cell-based, second round, Fluo4, HEK293 TRPC4beta/mu-opioid, 1 µM (AID 2461;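 active means primary screen active and over 50% activation in each of two duplicate runs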;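 on activation: 0% = wells without test compound as baseline of integrated fluorescence ratio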). To be noted: Fluo4 calcium fluorescence, at 1 µM; active compounds read high.
The test system of assay [3] is TRPC4 (transient receptor potential cation channel C4 beta), mouse. As to the kind of experiment: positive allosteric modulators of mouse TRPC4, confirmation, cell-based, second round, Fluo-4, HEK293 TRPC4beta/mu-opioid, 1 µM (AID 2554;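 active means primary screen hit whose fluorescence ratio, in both repeats, exceeds the weak agonist control mean by 3 SD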). To be noted: DAMGO EC20, Fluo-4 calcium flux, at 1 µM; active compounds read high. A general note: Calcium assays in cells follow changes in intracellular calcium, usually with a dye or a luminescent sensor.

For assay [4], the system named is TRPC4 beta (transient receptor potential cation channel C4), mouse. As to the kind of experiment: positive allosteric modulators of mouse TRPC4, confirmation, cell-based, Fluo-4, HEK293 TRPC4beta/mu-opioid (AID 2555;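 active means primary screen hit whose calcium fluorescence ratio, in both repeats, exceeds the weak agonist control mean by 3 SD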). To be noted: DAMGO EC20, Fluo-4 calcium flux, at 10 µM; active compounds read high.
Assay [5] has as its target Short transient receptor potential channel 4 (Mus musculus) (UniProt Q9QUQ5). As to the kind of experiment: inhibitors of mouse TRPC4 channel, confirmation, cell-based, Fluo4, HEK293 TRPC4beta/mu-opioid (AID 2636;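 active means calcium signal cut by more than 3 SD below the full-agonist control yet still positive, in both repeats and the earlier primary screen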). To be noted: DAMGO, Fluo4 calcium flux, at 10 µM; active compounds read high.
Assay [6] shares this target. As to the kind of experiment: inhibitors of mouse TRPC4 channel, confirmation, cell-based, second round, Fluo4, HEK293 TRPC4beta/mu-opioid, 1 µM (AID 2637). To be noted: Fluo4 calcium flux, DAMGO, at 1 µM; active compounds read high.
The target is the same in assay [7]. As to the kind of experiment: TRPC4 positive allosteric modulators, dose response, cell-based, HEK293 TRPC4/mu-opioid, Fluo-4 calcium, EC20 DAMGO (AID 434941;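 active means earlier screen potentiator hit that boosts the TRPC4 ion channel at some dose, with a dose response; inactive means no potentiation, no dose response, or not a prior hit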;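 further: calcium entry triggered by an EC20 dose of DAMGO at the co-expressed mu-opioid receptor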).
Assay [8] has the same target. As to the kind of experiment: mouse TRPC4 channel inhibitors, dose response, cell-based, HEK293 TRPC4/mu-opioid, Fluo-4 calcium (AID 434942;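 active means primary screen inhibitor hit that blocks the TRPC4 channel at some tested dose, yielding a dose curve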).
The target of assay [9] is Short transient receptor potential channel 6 (Mus musculus) (UniProt Q61143). As to the kind of experiment: inhibition of mouse TRPC6 channel, confirmation, selectivity assay for TRPC4 inhibitor project, cell-based, HEK293, membrane potential dye, duplicate (AID 434948;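 active means active in primary screen and both duplicates, each dropping signal beyond three positive-control SD with fluorescence still positive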). To be noted: HEK293 TRPC6, membrane potential dye fluorescence, at 10 µM, stimulated with maximal-effect acetylcholine; active compounds read high.
Sequence of Short transient receptor potential channel 6 (Mus musculus) (Q61143 whole entry, looked up): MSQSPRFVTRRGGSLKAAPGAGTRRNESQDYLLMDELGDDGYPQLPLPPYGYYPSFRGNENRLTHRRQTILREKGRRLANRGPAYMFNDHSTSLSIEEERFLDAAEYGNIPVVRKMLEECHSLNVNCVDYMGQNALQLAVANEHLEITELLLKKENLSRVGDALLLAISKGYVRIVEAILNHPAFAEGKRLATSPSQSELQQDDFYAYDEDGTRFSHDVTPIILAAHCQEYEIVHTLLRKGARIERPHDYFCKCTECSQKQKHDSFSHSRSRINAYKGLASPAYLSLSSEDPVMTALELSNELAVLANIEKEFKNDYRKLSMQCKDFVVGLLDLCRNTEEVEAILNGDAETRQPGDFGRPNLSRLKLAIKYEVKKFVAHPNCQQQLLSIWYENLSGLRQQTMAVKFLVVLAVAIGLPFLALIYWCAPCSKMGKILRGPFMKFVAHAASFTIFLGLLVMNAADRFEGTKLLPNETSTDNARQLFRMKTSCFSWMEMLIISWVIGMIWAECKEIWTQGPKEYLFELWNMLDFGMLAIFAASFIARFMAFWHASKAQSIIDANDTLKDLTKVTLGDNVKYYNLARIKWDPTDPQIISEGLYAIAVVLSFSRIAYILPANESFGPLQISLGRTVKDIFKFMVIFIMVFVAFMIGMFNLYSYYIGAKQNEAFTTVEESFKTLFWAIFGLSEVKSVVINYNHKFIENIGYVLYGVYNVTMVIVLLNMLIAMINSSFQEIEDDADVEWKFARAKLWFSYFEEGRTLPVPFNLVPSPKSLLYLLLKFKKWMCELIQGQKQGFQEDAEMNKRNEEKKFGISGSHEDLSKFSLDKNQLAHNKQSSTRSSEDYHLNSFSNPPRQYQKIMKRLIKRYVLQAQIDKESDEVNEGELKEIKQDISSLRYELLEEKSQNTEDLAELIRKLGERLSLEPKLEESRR

Assay [10] has the same target. As to the kind of experiment: activation of mouse TRPC6 channel, confirmation, selectivity assay for TRPC4 activator project, cell-based, HEK293, membrane potential dye, duplicate (AID 434950;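 active means membrane potential signal rise above negative control mean plus 3 SD in both duplicates, also active in the earlier TRPC4 screen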;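 on activation: 0% = buffer only wells and 100% = acetylcholine maximal-effect wells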). To be noted: HEK293 TRPC6, membrane potential fluorescence, at 10 µM; active compounds read high.
Assay [11] has the same target. The assay is described as follows: TRPC6 potentiation by TRPC4 potentiator hits, confirmation, selectivity assay for TRPC4 potentiator project, HEK293 cells, membrane potential dye, duplicate (AID 434952;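 active means compound raising the membrane signal above positive-control mean plus 3 SD in both repeats, and a primary screen hit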). To be noted: HEK293 TRPC6, membrane potential dye fluorescence, at 10 µM, maximal acetylcholine added after compound; active compounds read high.
Assay [12] concerns the target Short transient receptor potential channel 4 (Mus musculus) (UniProt Q9QUQ5). As to the kind of experiment: calcium flux activators in TRPC4/5HT1a cells, counter-screen for TRPC4 activator project, cell-based, second counter screen, HEK293 TRPC4/5HT1a, Fluo-4 (AID 434977;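 active means calcium signal rise above buffer-control mean plus 5 SD in both duplicates, and also a hit in the primary screen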;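 on activation: plate controls were assay buffer for no effect and maximal serotonin response for full effect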). To be noted: Fluo-4 calcium flux, at 10 µM; active compounds read high.
A short description of assay [13]: calcium flux inhibitors in TRPC4/5HT1a cells, confirmation, counter-screen for TRPC4 inhibitor project, cell-based, second counter screen, HEK293 TRPC4/5HT1a, Fluo-4 (AID 434978;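 active means primary screen active whose calcium signal fell more than 3 SD beyond the full-serotonin control mean in both duplicate plates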;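 further: serotonin given first at submaximal then at maximal dose after compound preincubation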). To be noted: Fluo-4 calcium flux, at 10 µM, serotonin added to trigger calcium flux; active compounds read high.
Assay [14] has as its system TRPC4 (mouse), co-expressed with 5HT1a in HEK293. As to the kind of experiment: calcium flux potentiators in TRPC4/5HT1a cells, confirmation, counter-screen for TRPC4 potentiator project, cell-based, second counter screen, HEK293 TRPC4/5HT1a, Fluo-4 (AID 434979;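 active means signal rise over 3 SD above mean of control wells given weak agonist, in both repeats and first screen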). To be noted: Fluo-4 calcium flux, at 10 µM, serotonin added at its EC20 dose; active compounds read high.
A short description of assay [15]: calcium flux activation in mu-opioid HEK293 cells, confirmation, counter-screen for TRPC4 activator project, cell-based, HEK293 mu-opioid receptor line (AID 449723;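 active means hit in primary screen, with calcium signal over 5 SD above buffer well mean in both duplicates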;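 further: counter screen cells carry the mu-opioid receptor alone and lack TRPC4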). To be noted: Fluo-4 calcium fluorescence, at 10 µM; active compounds read high.
A short description of assay [16]: calcium flux enhancement in mu-opioid HEK293 cells, confirmation, counter-screen for TRPC4 allosteric potentiator project, cell-based, HEK293 mu-opioid receptor line (AID 449724;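 active means calcium signal rise more than 3 SD above the low-dose agonist control mean, in both duplicate plates and the primary screen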;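 further: HEK293 cells carrying mu-opioid receptor only with no TRPC4 channel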). To be noted: Fluo-4 calcium flux, at 10 µM, compound added before EC20 DAMGO stimulus; active compounds read high.

For part of these data: Results with a measured potency or affinity are listed apart. The source made the active and inactive calls.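 How the source made its calls, unless noted: active means calcium signal ratio cut to more than 3 SD under the fully stimulated control mean yet still positive, in both repeats and the primary screen; inactive means the rest.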

Sequence of Short transient receptor potential channel 4 (Mus musculus) (Q9QUQ5 whole entry, looked up): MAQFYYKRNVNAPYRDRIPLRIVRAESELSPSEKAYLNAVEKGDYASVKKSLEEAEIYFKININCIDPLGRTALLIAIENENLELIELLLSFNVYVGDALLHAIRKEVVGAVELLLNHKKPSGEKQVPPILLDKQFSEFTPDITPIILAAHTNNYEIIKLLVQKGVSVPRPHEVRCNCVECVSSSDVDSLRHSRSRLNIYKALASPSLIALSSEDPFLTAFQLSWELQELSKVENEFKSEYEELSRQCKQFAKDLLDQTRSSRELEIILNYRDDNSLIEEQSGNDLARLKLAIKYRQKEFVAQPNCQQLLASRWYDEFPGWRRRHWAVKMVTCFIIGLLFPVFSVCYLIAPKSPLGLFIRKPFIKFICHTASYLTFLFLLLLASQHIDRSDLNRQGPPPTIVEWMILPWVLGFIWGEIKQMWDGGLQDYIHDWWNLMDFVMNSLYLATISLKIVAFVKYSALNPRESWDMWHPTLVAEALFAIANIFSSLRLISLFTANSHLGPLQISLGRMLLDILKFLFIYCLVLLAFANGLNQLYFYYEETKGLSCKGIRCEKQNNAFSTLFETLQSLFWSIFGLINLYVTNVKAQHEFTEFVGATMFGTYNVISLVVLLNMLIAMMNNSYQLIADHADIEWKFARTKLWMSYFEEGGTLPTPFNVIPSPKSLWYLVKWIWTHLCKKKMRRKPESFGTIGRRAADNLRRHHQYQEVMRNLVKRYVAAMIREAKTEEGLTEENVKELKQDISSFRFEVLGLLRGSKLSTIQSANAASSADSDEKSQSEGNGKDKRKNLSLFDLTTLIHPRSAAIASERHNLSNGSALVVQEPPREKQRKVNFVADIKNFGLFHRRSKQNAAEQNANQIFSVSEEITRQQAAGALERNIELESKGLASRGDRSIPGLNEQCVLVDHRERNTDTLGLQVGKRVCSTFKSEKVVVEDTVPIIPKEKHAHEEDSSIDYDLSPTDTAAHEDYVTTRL

In the case of `CCCN(CCC)CCNC(=S)Nc1ccc2nc3n(c(=O)c2c1)CCCCC3`, the result in [1], in assay [2], in assay [3], in assay [4], in assay [5] and in [6] was inactive. In addition, the result in [7], in assay [8], in assay [9], in assay [11], in [13] and in assay [14] was inactive. Also, the outcome in assay [15] and in assay [16] was inactive. Moreover, the activation was 47% (active) in assay [10] and 7.78% (active) in assay [12].

With `CCn1c(N2CCN(C(=O)Nc3ccc(F)cc3)CC2)nc2ccccc21`, the activation in assay [1] was 119% (active); in assay [10], 41% (active); in [12], 28.1% (active). Also, the result in assay [2], in assay [3], in assay [4], in assay [5], in assay [6] and in assay [7] was inactive. The result in assay [8], in assay [9], in assay [11], in [13], in assay [14] and in assay [15] was inactive. Besides, the result in [16] was inactive.

For `CN(C)CCCN(C(=O)c1ccc(S(=O)(=O)N2CCCCCC2)cc1)c1nc2ccc(F)cc2s1`, the activation in assay [1] was 278% (active); in [12], 44.3% (active); in [15], 27.1% (active). Moreover, the outcome in [2], in [3], in assay [4], in assay [5], in assay [6] and in assay [7] was inactive. The outcome in assay [8], in assay [9], in assay [10], in assay [11], in assay [13] and in [14] was inactive. Moreover, the outcome in [16] was inactive.

Turning to `CN(C)C(CNC(=S)Nc1ccc(F)cc1)c1cccnc1` (stereo not given), the figures for the activation in assay [1], in [2] and in assay [10] were 95% (active), 82% (active) and 28.5% (active), respectively. Moreover, the result in assay [3], in assay [4], in assay [5], in [6], in [7] and in assay [8] was inactive. The compound was called inactive in [9], in assay [11], in assay [12], in assay [13], in assay [14] and in assay [15]. The outcome in assay [16] was inactive.

In the case of `Cc1ccc(C)c(OCCCCCn2ccnc2)c1`, the activation in assay [1] was 174% (active); in [10] it was 49% (active); in assay [12], 25.7% (active). Besides, the outcome in assay [2], in [3], in assay [4], in [5], in assay [6] and in assay [7] was inactive. Further, the result in assay [8], in assay [9], in [11], in assay [13], in assay [14] and in assay [15] was inactive. For the same compound, the outcome in assay [16] was inactive.

In the case of `O=C(c1sc2ccccc2c1Cl)N(Cc1ccco1)C1CCS(=O)(=O)C1` (stereo not given), the activation in assay [1] is 198% (active); in [10] it was 57.5% (active). Moreover, the result in [2], in assay [3], in assay [4], in assay [5], in assay [6] and in [7] was inactive. For the same compound, the outcome in [8], in assay [9], in [11], in assay [12], in [13] and in assay [14] was inactive. The result in assay [15] and in assay [16] was inactive.

Consider `CCOC(=O)C1(CCCc2ccccc2)CCN(Cc2cn(CC)nc2C)CC1`, for which the results for the activation in assay [1], in assay [2] and in [10] were 153% (active), 76% (active) and 84% (active), respectively. Further, the outcome in assay [3], in assay [4], in assay [5], in assay [6], in assay [7] and in [8] was inactive. Also, the compound was classed as inactive in assay [9], in assay [11], in assay [12], in [13], in [14] and in assay [15]. The result in assay [16] was inactive.

With `O=C(NCCc1cccc(Cl)c1)c1ccc(OC2CCN(Cc3ccccn3)CC2)cc1`, the activation in [1] was 69% (active); in assay [10], 43.5% (active). Further, the outcome in [2], in [3], in assay [4], in assay [5], in [6] and in [7] was inactive. Further, the result in [8], in assay [9], in assay [11], in assay [12], in assay [13] and in assay [14] was inactive. Also, the outcome in [15] and in assay [16] was inactive.

As to `CC(C)(C)c1cc(Cl)ccc1OCCn1ccnc1`, the activation in assay [1] is 57% (active); in assay [12], 17.9% (active). For the same compound, the result in [2], in [3], in assay [4], in assay [5], in [6] and in [7] was inactive. The result in assay [8], in assay [9], in assay [10], in assay [11], in [13] and in assay [15] was inactive. For the same compound, the result in assay [16] was inactive. Moreover, the potentiation in [14] is 14.1% (active).

`CCCCC(=O)NNC(=S)NC(=O)c1ccc(C)cc1`: the values for the activation in [1] and in assay [12] were 240% (active) and 15% (active), respectively. The outcome in [2], in [3], in [4], in assay [5], in assay [6] and in assay [7] was inactive. Further, the result in assay [8], in assay [9], in assay [10], in [11], in [13] and in assay [14] was inactive. Further, the result in assay [15] and in assay [16] was inactive.

For the compound `Cc1cc(C)c(CN2CCN(Cc3ccc(C)o3)C(CCO)C2)c(-n2cccn2)c1` (stereo not given), the activation in assay [1] is 75% (active); in assay [10] it was 73% (active). The outcome in assay [2], in assay [3], in [4], in assay [5], in assay [6] and in assay [7] was inactive. Moreover, the outcome in [8], in [9], in assay [11], in assay [12], in [13] and in assay [14] was inactive. Further, the outcome in assay [15] and in assay [16] was inactive.

Turning to `CCOC(=O)C1CCCN(C(c2ccccn2)c2c(C)[nH]c3ccccc23)C1` (stereo not given), the activation was 208% (active) in [1], 31% (active) in [10] and 34% (active) in assay [12]. The result in [2], in assay [3], in assay [4], in [5], in [6] and in assay [7] was inactive. Moreover, the result in assay [8], in assay [9], in assay [11], in assay [13], in assay [14] and in assay [15] was inactive. In [16], the result was inactive.

For the compound `CCN(CCCNS(=O)(=O)c1cc(-c2cc(C)no2)ccc1C)Cc1ccccc1`, the activation in [1] is 171% (active); in [2] it was 96% (active); in assay [10], 40.5% (active); in assay [12], 68.6% (active). Besides, the outcome in assay [3], in assay [4], in assay [5], in assay [6], in assay [7] and in assay [8] was inactive. Besides, the compound was classed as inactive in assay [9], in assay [11], in assay [13], in [14], in assay [15] and in assay [16].

Consider `CC(C)c1ccc(NC(=S)N(C)CCc2ccccn2)cc1`, for which the result in assay [1], in [2], in assay [3], in [4], in assay [5] and in assay [6] was inactive. Besides, the outcome in assay [7], in [8], in [9], in [10], in assay [11] and in [13] was inactive. Further, the result in assay [14], in [15] and in assay [16] was inactive. For the same compound, the activation in assay [12] is 25.6% (active).

In the case of `CN1CCC(CNC(=O)Nc2ccccc2)(c2ccccc2)CC1`, the activation was 97% (active) in assay [1] and 52% (active) in assay [2]. For the same compound, the result in [3], in [4], in [5], in [6], in assay [7] and in assay [8] was inactive. In addition, the call in [9], in assay [10], in assay [11], in [12], in [13] and in [14] was inactive. The result in assay [15] and in [16] was inactive.
